The values below come from PubChem BioAssay (NCATS).

Test [1] is described as follows: AP1 Signaling Pathway (AID 357). Also: % is scaled to controls: 0 for no effect and ±100 for the full control effect. As to conditions: ME-180 AP-1-bla reporter, EGF-induced, beta-lactamase ratio, 5 h; at 17.2 µM (top of the series) unless noted. In outline: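 Cells are seeded overnight, exposed to compound titrations and an EC50 level of EGF for 5 hours at 37 °C, then loaded with CCF4 dye for 2.5 hours. Beta-lactamase activity under the AP-1 element is read as a blue/green ratio.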

Test [2] is described as follows: NFAT Signaling Pathway (AID 444).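 Also: carbachol stimulus at about its EC50 of 1 µM final; % is scaled to controls: 0 for no effect and ±100 for the full control effect.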 As to conditions: Jurkat NFAT-bla M1, carbachol, beta-lactamase ratio, 5 h; at 17.2 µM (top of the series) unless noted. In outline:
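Read-out: CCF4 FRET ratio (460 nm/530 nm) after 1 h RT dye loading, used for %activity and AC50 from titration series. Cells: Jurkat NFAT-β-lactamase/M1 line, treated with compound plus 1 uM carbachol for 5 h, 37 °C.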

The nature of test [3]: Stat Signaling Pathway (AID 446).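 Also: ME-180 cervical cancer cells given 40 pM IL-6 alongside compound; SIE-controlled beta-lactamase reporter measured as 460/530 nm FRET emission ratio; % is scaled to controls: 0 for no effect and ±100 for the full control effect.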 As to conditions: ME-180 SIE beta-lactamase reporter, IL-6 stimulated, 5 h; at 17.2 µM (top of the series) unless noted. In outline:
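Screening format detects activators and inhibitors alike: ME-180 SIE-bla cells stimulated at 40 pM IL-6 for 5 hrs with compound, then dual-emission beta-lactamase read at 405 nm excitation.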

Test [4] concerns the target Glucocorticoid receptor (Homo sapiens) (UniProt P04150). The experiment in a line: GR-GFP Redistribution (AID 450;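 active = compounds whose dose series gives a full or clear partial fitted curve of increased nuclear translocation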; also: potency is read from the fitted curve at half-maximal effect).
For test [5] the target is unchanged. The experiment in a line: GR-EFC Redistribution (AID 451; calls by dose curve; also: potency is read from the fitted curve at half-maximal effect). As to conditions: CHO-K1 GR-EFC translocation, beta-gal luminescence, 2 h. In outline:
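Translocation of GR-ED fusion to nuclear EA restores b-gal, read by luminescence after 1 h room-temperature detection. Engineered CHO-K1 biosensor cells, 1,000/well, exposed 2 h at 37 C to titrations up to 46 uM final.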

For test [6], the target named is Mitogen-activated protein kinase 10 (Mus musculus) (UniProt Q61831). In words: JNK3 AlphaScreen Assay (AID 530).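 Also: kinase came from lysate of stimulated human HepG2 cells; signal reports phosphorylation of biotinylated GST-cJun 1-79 at Ser73 with 10 µM ATP; % is scaled to controls: 0 for no effect and ±100 for the full control effect.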 An outline of the steps:
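Room-temperature AlphaScreen kinase assay; pre-activated HepG2 lysate as JNK3 source, biotin-GST-cJun(1-79) substrate, 10 uM ATP, compound 15 min preincubation.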
On the technique in general: Alpha assays give light when donor and acceptor beads are brought close together.

Test [7] deals with 3',5'-cyclic-AMP phosphodiesterase 4B (Homo sapiens) (UniProt Q07343). In words: qHTS Assay for Inhibitors of PDE-IV (AID 607; active = well fitted activation curve with a large enough effect in the main read-out, with a control signal flat, not every such curve was filed as active; also: % of control where 0% means no effect). An outline of the steps: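 The readout is membrane depolarisation from a cAMP-sensing CNG channel, detected with a potential dye at ex 535/em 590. Cells were HEK293-derived (endogenous PDE-IV) at 1000 cells/well, titrated up to 22.9 uM final.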
Test [8] deals with Guanine nucleotide-binding protein G(i) subunit alpha-1 (Homo sapiens) (UniProt P63096). The experiment in a line: qHTS Assay for Inhibitors of RGS12 GoLoco Motif Activity (Green Fluorophore) (AID 879; active = well fitted curve in the direction sought with a large enough effect; an effect the other way counts as inactive or inconclusive;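 also: 0% = labeled peptide with Gαi1 and full inhibition = labeled peptide alone without protein; negative values mean loss of peptide binding seen as reduced polarization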). An outline of the steps:
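Fluorescence polarization assay: 50 nM Gαi1 with 10 nM FITC-labeled RGS12 GoLoco peptide in 10 mM Tris pH 7.5, 150 mM NaCl, 0.1 mM GDP, 0.05% NP40, 10 min at room temperature with compound.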
(In general: Quantitative high-throughput screening tests each substance at several concentrations.)

Test [9] is described as follows: qHTS Assay for Identification of Small Molecule Antagonists for NFkB Signaling Pathway (AID 895; active = well fitted inhibition curve with a large enough effect in the signal ratio, with a control signal flat, not every such curve was filed as active; the % refers to the signal ratio; also: potency is read from the fitted curve at half-maximal effect). In outline:
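Beta-lactamase reporter read-out (460 and 530 nm emission ratio, 405 nm excitation, 2 hrs substrate loading RT) after 5 hr stimulation with 10 pM TNF alpha in compound-treated NFkB-bla ME-180 cells in low-serum medium.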

Test [10] is described as follows: qHTS Assay for Identification of Small Molecule Agonists for Thrombopoietin (TPO) Signaling Pathway (AID 917; active = well fitted curve in the direction sought with a large enough effect; an effect the other way counts as inactive or inconclusive; also: potency is read from the fitted curve at half-maximal effect). In outline:
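Murine Ba/F3 cells stably expressing human TPO receptor and a Glycoprotein IIb promoter–luciferase reporter were IL-3-starved overnight, then treated with compounds plus TPO (26 pM final, its EC50) for 24 hrs at 37 C; luminescence was read.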

The target of test [11] is Pyruvate kinase (Leishmania mexicana) (UniProt Q27686). In words: qHTS Validation Assay for Inhibitors of Leishmania Mexicana Pyruvate Kinase (AID 945; active = well fitted curve in the direction sought with a large enough effect; an effect the other way counts as inactive or inconclusive;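 also: 0% = DMSO only neutral control wells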). An outline of the steps:
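LmPYK E451W 0.2 nM; 0.5 mM PEP, 0.1 mM ADP, 7 mM MgCl2, 50 mM KCl, imidazole pH 7.2, 0.01% Tween 20, 0.05% BSA; 1 h RT; PKLight luminescence; DMSO-normalized.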

The target in test [12] is Pyruvate kinase PKM (Homo sapiens) (UniProt P14618). The experiment in a line: qHTS Assay for Activators of Human Muscle Pyruvate Kinase (AID 954; active = well fitted curve in the direction sought with a large enough effect, not every such curve was filed as active;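 also: 0% = uninhibited enzyme and -100% = no enzyme or full thiadiazolimine inhibition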). An outline of the steps:
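Reaction: 0.1 nM purified PKM2 with 0.5 mM phosphoenolpyruvate and 0.1 mM ADP, room temperature, 1 h. Readout: luciferase-based ATP luminescence after stop reagent. Activators judged against a 0.3 nM enzyme column.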

The target in test [13] is Alpha-galactosidase A (Homo sapiens) (UniProt P06280). The experiment in a line: Counterscreen for Glucocerebrosidase Inhibitors: qHTS Assay for Human alpha-Galactosidase at pH 4.5 (AID 992; active = well fitted curve in the direction sought with a large enough effect; an effect the other way counts as inactive or inconclusive; also: 0% is about no effect). An outline of the steps: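 Concentration-response curves (0.7 nM to 77 uM final) were modeled with the Hill equation to give AC50. Reactions: 2 nM enzyme, 80 uM fluorogenic alpha-galactoside, pH 4.5 citric acid buffer, 20 min, room temperature.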
(A counterscreen serves to expose hits that act by an unwanted route or on another target.)

The target of test [14] is alpha-glucosidase (Oryza sativa, rice) (UniProt Q653V4). The experiment in a line: Counterscreen for Glucocerebrosidase Inhibitors: qHTS Assay for Rice alpha-Glucosidase at pH 5.0 (AID 997; active = well fitted curve in the direction sought with a large enough effect; an effect the other way counts as inactive or inconclusive;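 also: 0% = full activity with enzyme and -100% = basal without enzyme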). An outline of the steps:
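Rice alpha-glucosidase (4 nM final) with 400 uM 4-methylumbelliferyl-alpha-D-glucopyranoside in citrate buffer pH 5.0, 20 min at room temperature, stopped at pH 10; fluorescence 365/440 nm, compounds 0.7 nM–77 uM, AC50 from Hill fits.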

Test [15] has as its target Muscarinic acetylcholine receptor M1 (Rattus norvegicus) (UniProt P08482). In words: qHTS Assay for Antagonists of Acetylcholine Muscarinic M1 Receptor: Kinetic Measurement of Intracellular Calcium Response (AID 943; active = well fitted curve in the direction sought with a large enough effect; an effect the other way counts as inactive or inconclusive;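 also: Fluo-4 calcium signal as peak divided by basal fluorescence over 4 min; nearly all actives have a fitted effect of over 75% in size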). An outline of the steps:
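Intracellular calcium flux, recorded with Fluo-4 in a kinetic plate reader, served as signal; the response to carbachol at EC80 (100 nM final) was taken as maximal over minimal fluorescence after a 10 min compound pre-incubation in rat M1-CHO cells.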

Values without a mark were called inactive. Records with an inconclusive call do not appear. The source made the active and inactive calls. Unless noted, calls follow the shape of the dose curve; as a rule, active = well fitted curve in either direction with a large enough effect (not every such curve was filed as active); inconclusive = small, poorly fitted or top-dose-only effect, or another doubt; inactive = flat fitted curve, though single readings scatter. Where only a bound is given, the exact number is not on record here.

Chain of Pyruvate kinase PKM (Homo sapiens) (P14618 whole entry, looked up): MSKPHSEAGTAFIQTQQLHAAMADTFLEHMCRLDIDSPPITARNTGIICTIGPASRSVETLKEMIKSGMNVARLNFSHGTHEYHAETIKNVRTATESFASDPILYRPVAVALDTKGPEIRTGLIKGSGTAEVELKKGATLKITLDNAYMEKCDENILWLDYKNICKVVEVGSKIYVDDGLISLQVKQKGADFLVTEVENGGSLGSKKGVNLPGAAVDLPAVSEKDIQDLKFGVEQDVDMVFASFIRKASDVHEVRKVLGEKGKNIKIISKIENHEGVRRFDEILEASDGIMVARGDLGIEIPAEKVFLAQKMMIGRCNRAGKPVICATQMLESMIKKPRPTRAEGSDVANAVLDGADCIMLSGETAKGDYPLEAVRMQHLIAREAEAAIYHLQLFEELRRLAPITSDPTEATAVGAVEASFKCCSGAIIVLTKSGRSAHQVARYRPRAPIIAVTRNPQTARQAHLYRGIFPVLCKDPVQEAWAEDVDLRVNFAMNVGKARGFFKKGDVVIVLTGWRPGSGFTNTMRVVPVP
Chain of Guanine nucleotide-binding protein G(i) subunit alpha-1 (Homo sapiens) (P63096 whole entry, looked up): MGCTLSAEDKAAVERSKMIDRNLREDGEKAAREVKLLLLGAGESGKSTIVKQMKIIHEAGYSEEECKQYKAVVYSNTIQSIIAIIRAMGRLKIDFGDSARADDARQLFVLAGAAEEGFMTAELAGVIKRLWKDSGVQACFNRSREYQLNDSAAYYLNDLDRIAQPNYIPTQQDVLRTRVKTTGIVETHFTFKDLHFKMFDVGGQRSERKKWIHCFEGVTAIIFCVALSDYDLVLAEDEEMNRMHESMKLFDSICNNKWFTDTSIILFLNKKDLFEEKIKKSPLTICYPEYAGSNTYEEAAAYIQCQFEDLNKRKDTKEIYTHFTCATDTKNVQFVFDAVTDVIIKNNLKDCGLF
Chain of Pyruvate kinase (Leishmania mexicana) (Q27686 2-499 E452W): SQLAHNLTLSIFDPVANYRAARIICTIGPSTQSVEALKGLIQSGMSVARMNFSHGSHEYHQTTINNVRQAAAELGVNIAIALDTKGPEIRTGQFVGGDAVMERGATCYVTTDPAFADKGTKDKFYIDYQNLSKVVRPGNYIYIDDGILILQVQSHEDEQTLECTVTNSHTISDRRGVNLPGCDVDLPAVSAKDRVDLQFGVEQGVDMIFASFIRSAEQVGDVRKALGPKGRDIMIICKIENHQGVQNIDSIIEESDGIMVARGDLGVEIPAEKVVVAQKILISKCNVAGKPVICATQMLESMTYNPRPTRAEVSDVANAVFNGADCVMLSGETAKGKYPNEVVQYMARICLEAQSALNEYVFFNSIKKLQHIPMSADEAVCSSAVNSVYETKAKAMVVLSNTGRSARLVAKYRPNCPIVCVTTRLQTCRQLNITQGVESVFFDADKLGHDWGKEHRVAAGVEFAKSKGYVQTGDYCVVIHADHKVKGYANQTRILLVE
Chain of 3',5'-cyclic-AMP phosphodiesterase 4B (Homo sapiens) (Q07343 whole entry, looked up): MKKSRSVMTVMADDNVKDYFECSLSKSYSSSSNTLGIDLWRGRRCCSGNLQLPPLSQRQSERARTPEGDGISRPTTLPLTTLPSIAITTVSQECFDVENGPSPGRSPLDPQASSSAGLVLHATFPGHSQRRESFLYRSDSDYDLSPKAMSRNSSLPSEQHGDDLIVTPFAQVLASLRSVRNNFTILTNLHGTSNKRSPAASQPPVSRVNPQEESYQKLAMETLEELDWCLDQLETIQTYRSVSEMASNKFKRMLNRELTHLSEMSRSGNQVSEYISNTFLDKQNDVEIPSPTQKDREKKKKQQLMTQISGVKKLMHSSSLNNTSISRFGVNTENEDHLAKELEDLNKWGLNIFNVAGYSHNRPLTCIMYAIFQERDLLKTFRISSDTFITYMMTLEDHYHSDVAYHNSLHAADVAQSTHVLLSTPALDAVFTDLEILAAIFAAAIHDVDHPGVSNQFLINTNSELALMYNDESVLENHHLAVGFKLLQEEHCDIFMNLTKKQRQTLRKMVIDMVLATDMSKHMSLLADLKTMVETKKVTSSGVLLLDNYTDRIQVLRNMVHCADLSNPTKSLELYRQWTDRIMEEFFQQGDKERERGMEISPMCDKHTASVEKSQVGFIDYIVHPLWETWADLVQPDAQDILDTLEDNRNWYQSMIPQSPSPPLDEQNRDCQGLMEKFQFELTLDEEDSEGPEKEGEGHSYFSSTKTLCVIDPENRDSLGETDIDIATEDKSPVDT
Chain of Alpha-galactosidase A (Homo sapiens) (P06280 whole entry, looked up): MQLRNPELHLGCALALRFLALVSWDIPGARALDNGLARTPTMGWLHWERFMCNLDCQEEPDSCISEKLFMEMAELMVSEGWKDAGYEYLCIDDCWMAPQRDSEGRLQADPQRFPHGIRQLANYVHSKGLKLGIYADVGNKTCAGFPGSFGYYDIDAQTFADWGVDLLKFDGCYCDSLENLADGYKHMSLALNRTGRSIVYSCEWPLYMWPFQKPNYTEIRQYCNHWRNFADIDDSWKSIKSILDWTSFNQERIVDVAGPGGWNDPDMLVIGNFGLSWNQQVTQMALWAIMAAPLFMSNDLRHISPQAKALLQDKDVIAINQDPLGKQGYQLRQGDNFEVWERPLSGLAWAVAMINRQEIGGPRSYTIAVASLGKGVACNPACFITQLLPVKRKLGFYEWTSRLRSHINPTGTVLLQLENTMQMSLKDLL
Chain of Glucocorticoid receptor (Homo sapiens) (P04150 whole entry, looked up): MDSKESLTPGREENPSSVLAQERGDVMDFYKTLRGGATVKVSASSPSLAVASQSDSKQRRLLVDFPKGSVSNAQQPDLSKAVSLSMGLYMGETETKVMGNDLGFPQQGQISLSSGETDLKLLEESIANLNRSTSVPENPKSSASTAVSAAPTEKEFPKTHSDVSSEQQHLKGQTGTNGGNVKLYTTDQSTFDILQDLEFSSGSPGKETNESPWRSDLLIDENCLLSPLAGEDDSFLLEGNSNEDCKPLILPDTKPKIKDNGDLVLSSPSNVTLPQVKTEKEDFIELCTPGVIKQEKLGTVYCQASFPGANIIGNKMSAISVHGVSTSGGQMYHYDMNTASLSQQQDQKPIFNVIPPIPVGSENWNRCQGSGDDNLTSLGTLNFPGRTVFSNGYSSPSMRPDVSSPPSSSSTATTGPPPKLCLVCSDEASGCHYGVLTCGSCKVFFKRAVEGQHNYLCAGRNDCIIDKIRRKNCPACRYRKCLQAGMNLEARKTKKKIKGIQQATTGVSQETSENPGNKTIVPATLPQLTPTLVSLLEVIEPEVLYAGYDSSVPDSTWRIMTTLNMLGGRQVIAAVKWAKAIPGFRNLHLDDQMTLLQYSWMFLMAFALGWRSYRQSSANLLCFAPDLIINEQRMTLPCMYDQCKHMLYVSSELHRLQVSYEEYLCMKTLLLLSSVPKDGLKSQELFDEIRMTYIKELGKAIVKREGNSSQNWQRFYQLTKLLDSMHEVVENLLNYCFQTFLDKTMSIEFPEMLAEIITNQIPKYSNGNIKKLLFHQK
Chain of Muscarinic acetylcholine receptor M1 (Rattus norvegicus) (P08482 whole entry, looked up): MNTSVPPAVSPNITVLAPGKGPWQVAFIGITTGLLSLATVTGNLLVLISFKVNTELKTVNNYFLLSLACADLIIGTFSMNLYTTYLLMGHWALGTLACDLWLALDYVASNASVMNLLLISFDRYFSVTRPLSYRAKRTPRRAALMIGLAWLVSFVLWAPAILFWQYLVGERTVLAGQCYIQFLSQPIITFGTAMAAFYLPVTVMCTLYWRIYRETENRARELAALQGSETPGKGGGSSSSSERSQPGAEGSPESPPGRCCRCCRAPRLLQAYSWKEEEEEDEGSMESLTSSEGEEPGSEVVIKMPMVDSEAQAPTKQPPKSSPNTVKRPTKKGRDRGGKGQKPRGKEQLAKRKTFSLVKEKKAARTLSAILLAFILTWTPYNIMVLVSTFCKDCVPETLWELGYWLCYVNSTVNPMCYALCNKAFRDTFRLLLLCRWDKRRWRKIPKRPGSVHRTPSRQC

For the compound `OC[C@@H]1O[C@@H](n2cnc3c(Nc4ccccc4)ncnc32)[C@@H](O)[C@H]1O`, the results for the activity change, negative = inhibition in test [1] and in [2] were 7.84% [at 38 µM] and 0.0847% [at 38 µM], respectively. The activity, negative = inhibition in test [3] was -14.3% [at 38 µM]. Also, the Potency in [4] is more than 46 µM; in test [5], more than 46 µM; in [9], 2.24 µM (active); in [10], 3.98 µM (active). The Potency entry in [6], in test [7] and in test [11] was “inactive” each time. The compound was called inactive in test [8], in [12], in [13] and in test [14].
Take `CCCCC[C@H](O)CCCC(=O)O`: the values for the activity change, negative = inhibition in test [1] and in test [2] were -0.599% [at 38 µM] and -3.23% [at 38 µM], respectively. Besides, the activity, negative = inhibition in test [3] is -28.6% [at 38 µM]. Besides, the Potency was more than 46 µM in [4], more than 46 µM in test [5] and 5.01 µM (active) in test [9]. For the same compound, the Potency entry in [6], in test [7], in [10], in [15] and in test [11] was “inactive” in each case. Further, the call in [8], in test [12], in [13] and in test [14] was inactive.
As for `COc1ccc(Cl)cc1N=Cc1c(O)cc(C)oc1=O`, the results for the activity change, negative = inhibition in test [1] and in test [2] were -3.56% and -6.83%, respectively. The activity, negative = inhibition in [3] is 5.26%. The Potency in [4] was more than 20.6 µM.
With `CC(C)(C(=O)O)c1ccc([C@@H](O)CCCN2CCC(C(O)(c3ccccc3)c3ccccc3)CC2)cc1`, the activity change, negative = inhibition in test [1] was 8.57% [at 38 µM]; in test [2] it was 8.69% [at 38 µM]. Besides, the activity, negative = inhibition in test [3] was 11.8% [at 38 µM]. Besides, the Potency in [4] and in [5] was more than 46 µM each time. The Potency entry in [6], in test [10] and in test [11] was “inactive” each time. Also, the compound was called inactive in [8], in test [12], in test [13] and in test [14].
In the case of `CCOC(=O)c1cc2c(=O)n3cccc(C)c3nc2n(Cc2cccnc2)c1=N`, the figures for the activity change, negative = inhibition in test [1] and in [2] were 13.7% and -26.5%, respectively. The activity, negative = inhibition in test [3] is 12%. Also, the Potency in test [4] is more than 20.6 µM.
As to `O=C(O)C[C@@H]1CCCc2ccccc2[C@H]1O`, the results for the activity change, negative = inhibition in test [1] and in test [2] were 1.66% [at 38 µM] and 2.27% [at 38 µM], respectively. In [3], the activity, negative = inhibition was -11.9% [at 38 µM]. Besides, the Potency in test [4] and in test [5] was more than 46 µM throughout. Besides, the Potency result in [6], in test [7], in [10], in test [15] and in test [11] was “inactive” each time. Besides, the compound was classed as inactive in [12], in test [13] and in [14].
